SMILES strings stand for the structures. About 1,500 (3.8%) of roughly 39,000 compounds were called active. The full list was thinned out, with actives kept by preference.

For the assay, the system named is HSkMC (human skeletal muscle cells). The experiment in a line: cytotoxicity call (relative viability < 0.9). Particulars: 10 µM.
On to `C[C@H]1CN([C@@H](C)CO)C(=O)c2cc(NC(=O)Nc3ccc(C(F)(F)F)cc3)ccc2O[C@@H]1CN(C)C(=O)Nc1ccccc1`, for which the cytotoxicity call was “inactive”. With `C[C@H]1CN([C@@H](C)CO)C(=O)c2cc(NS(=O)(=O)c3ccc(Cl)cc3)ccc2O[C@H]1CN(C)C(=O)Nc1cccc2ccccc12`, the cytotoxicity call was “inactive”.

As for `C[C@@H]1CN([C@H](C)CO)C(=O)c2cc(C#C[C@@H](C)O)cnc2O[C@@H]1CN(C)C(=O)Nc1ccc(C(F)(F)F)cc1`, the cytotoxicity call is “inactive”. With `C[C@@H]1CCCCO[C@H](CN(C)C(=O)Nc2cccc3ccccc23)[C@@H](C)CN([C@H](C)CO)C(=O)c2cc(NC(=O)NC3CCCCC3)ccc2O1`, the cytotoxicity call was “inactive”. For the molecule `COc1ccc(CN(C)C[C@H]2Oc3c(NC(=O)c4ccc(-c5nccs5)cc4)cccc3C(=O)N([C@@H](C)CO)C[C@@H]2C)cc1`, the cytotoxicity call is “inactive”. For `C[C@@H]1CN([C@@H](C)CO)C(=O)c2cc(NC(=O)Nc3ccc(C(F)(F)F)cc3)ccc2O[C@H]1CN(C)C(=O)NC1CCCCC1`, the cytotoxicity call is “inactive”. As for `COc1ccc2nc3cc(Cl)ccc3c(Nc3cc(CN4CCCC4)c(O)c(CN4CCCC4)c3)c2n1.O=P(O)(O)O.O=P(O)(O)O.O=P(O)(O)O.O=P(O)(O)O`, the cytotoxicity call is “inactive”. As for `C[C@@H]1CN([C@@H](C)CO)C(=O)c2cc(NC(=O)Nc3ccc4c(c3)OCO4)ccc2O[C@@H](C)CCCCO[C@H]1CN(C)C(=O)c1ccccc1`, the entry is “inactive”; as for `Cc1cnc(Nc2ccc(F)cc2Cl)nc1-c1c[nH]c(C(=O)N[C@H](CO)c2cccc(Cl)c2)c1`, “active”; as for `C[C@H]1CN([C@@H](C)CO)S(=O)(=O)c2ccc(C#CC3CC3)cc2O[C@@H]1CN(C)Cc1ccc(F)cc1`, “active”. Turning to `C[C@H]1CCCCO[C@H](CN(C)S(=O)(=O)c2cccs2)[C@@H](C)CN([C@@H](C)CO)C(=O)c2cc(NC(=O)Nc3cccc4ccccc34)ccc2O1`, the cytotoxicity call was “inactive”. In the case of `CC(C)(C)OC(=O)N1CC[C@H](c2cn(-c3ccc(C(F)(F)F)cc3)nn2)[C@@H]1C(=O)Nc1cccc2cccnc12`, the cytotoxicity call was “inactive”.

As to `COc1ccc([C@H]2CC=CC[C@H](C)Oc3ccccc3C(=O)N(C)[C@@H](Cc3ccccc3)C(=O)N2)c(OC)c1`, the cytotoxicity call was “inactive”.

As to `O=C(Nc1ccc2ccccc2c1)c1ccc(Cl)cc1Cl`, the cytotoxicity call is “inactive”.

In the case of `CC(C)(C)[S@](=O)N1Cc2cc(C(=O)N[C@@H]3CCN(Cc4ccccc4)C3)nc(-c3cccc(-c4cccnc4)c3)c2[C@@H]1CCO`, the cytotoxicity call is “inactive”. With `CN(C)c1ncnc2c1ncn2[C@H]1O[C@@H](CO)[C@@H](N)[C@@H]1O`, the cytotoxicity call was “inactive”. `c1ccc(-c2nc(C34CC5CC(CC(C5)C3)C4)cs2)cc1`: the cytotoxicity call was “inactive”. For the molecule `C[C@@H]1CN([C@@H](C)CO)C(=O)c2cc(NC(=O)CCCCCC(=O)Nc3ccccc3N)ccc2O[C@@H]1CN(C)Cc1ccc(-c2ccccc2)cc1`, the cytotoxicity call was “inactive”. Turning to `COc1ccc(CN(C)C[C@H]2Oc3ccc(NS(=O)(=O)c4cn(C)cn4)cc3CC(=O)N([C@H](C)CO)C[C@@H]2C)cc1`, the cytotoxicity call is “inactive”. Turning to `C[C@H]1CN([C@@H](C)CO)C(=O)c2cccc(NC(=O)c3cnccn3)c2O[C@@H]1CN(C)CC1CCCCC1`, the cytotoxicity call is “inactive”. For the molecule `Cc1c(/C=N/c2ccc(C(C)C)cc2)sc2ccccc12`, the cytotoxicity call was “inactive”. Take `CC(C)NC(=O)Nc1ccc2c(c1)CC(=O)N([C@@H](C)CO)C[C@H](C)[C@H](CN(C)Cc1ccc(-c3ccccc3)cc1)O2`: the cytotoxicity call is “inactive”. As for `Clc1ccc(CSC(Cn2ccnc2)c2ccc(Cl)cc2Cl)cc1.O=[N+]([O-])O` (stereo unspecified), the entry is “active”; as for `C[C@@H]1CCCCO[C@@H](CN(C)S(C)(=O)=O)[C@@H](C)CN([C@@H](C)CO)C(=O)c2cc(NC(=O)CCCN(C)C)ccc2O1`, “inactive”; as for `C[C@@H]1CN([C@H](C)CO)C(=O)Cc2cc(NC(=O)CCCCCC(=O)Nc3ccccc3N)ccc2O[C@@H]1CN(C)Cc1ccc(-c2ccccc2)cc1`, “active”. Take `C=CCn1c(=O)c2cnc(Nc3ccc(N4CCN(C)CC4)cc3)nc2n1-c1cccc(C(C)(C)O)n1`: the cytotoxicity call is “inactive”. In the case of `CC(C)(C)CC(C)(C)c1ccc(O)c(Cc2ccc(Cl)cc2Cl)c1`, the cytotoxicity call is “active”. As for `Cc1noc(C)c1NC(=O)Nc1ccc2c(c1)C(=O)N([C@@H](C)CO)C[C@@H](C)[C@@H](CN(C)C(=O)NC(C)C)O2`, the entry is “inactive”. As to `Cc1ccc(S(N)(=O)=O)cc1`, the cytotoxicity call is “inactive”. Consider `C[C@H]1CN([C@@H](C)CO)C(=O)c2cccc(NC(=O)Nc3ccc(C(F)(F)F)cc3)c2O[C@H]1CN(C)C(=O)Nc1cccc2ccccc12`, for which the cytotoxicity call is “inactive”. As for `C[C@H]1CN([C@@H](C)CO)S(=O)(=O)c2ccc(-c3cncnc3)cc2O[C@@H]1CN(C)C(=O)C1CCCCC1`, the entry is “inactive”; as for `C[C@@H]1CN([C@H](C)CO)S(=O)(=O)c2ccc(C#CCN(C)C)cc2O[C@@H]1CN(C)Cc1ccccc1F`, “inactive”; as for `Cc1cccc(CN(C)C[C@@H]2Oc3ncc(-c4cccc(C(F)(F)F)c4)cc3C(=O)N([C@H](C)CO)C[C@@H]2C)c1`, “inactive”. In the case of `C[C@@H]1CCCCO[C@@H](CN(C)C(=O)Nc2ccccc2)[C@@H](C)CN([C@H](C)CO)C(=O)c2cc(NC(=O)Nc3ccccc3)ccc2O1`, the cytotoxicity call is “inactive”. As to `CCS(=O)(=O)N1C[C@]2(CN(C2)C(=O)Nc2c(noc2C)C)c2c(n(c3cc(ccc23)OC)C)[C@H]1CO`, the cytotoxicity call was “inactive”. In the case of `C[C@H](CO)N1C[C@H](C)[C@H](CN(C)S(=O)(=O)c2ccccc2)OCCCC[C@H](C)Oc2ccc(NS(C)(=O)=O)cc2C1=O`, the cytotoxicity call is “inactive”. Take `O=C(C1=C[C@H](c2coc3ccccc3c2=O)C[C@H](OCCCCO)O1)N1CCN(Cc2ccc3c(c2)OCO3)CC1`: the cytotoxicity call was “inactive”. As for `COc1ccc(S(=O)(=O)Nc2ccc3c(c2)C(=O)N([C@H](C)CO)C[C@H](C)[C@@H](CN(C)C(=O)NC(C)C)O3)cc1`, the cytotoxicity call is “inactive”. For `C[C@H]1CCCCO[C@H](CN(C)C(=O)Nc2cccc3ccccc23)[C@@H](C)CN([C@@H](C)CO)C(=O)c2cc(N(C)C)ccc2O1`, the cytotoxicity call was “inactive”. Turning to `COc1ccc(S(=O)(=O)Nc2ccc3c(c2)CC(=O)N([C@H](C)CO)C[C@H](C)[C@H](CN(C)Cc2ccc(Cl)c(Cl)c2)O3)cc1`, the cytotoxicity call is “active”. On to `C[C@H](CO)N1C[C@H](C)[C@H](CN(C)Cc2ccc(C(F)(F)F)cc2)Oc2ccc(NC(=O)Nc3ccc(C(F)(F)F)cc3)cc2C1=O`, for which the cytotoxicity call is “active”. For `C[C@@H]1CN([C@H](C)CO)C(=O)c2cc(NS(=O)(=O)c3ccc(Cl)cc3)ccc2O[C@@H]1CN(C)Cc1ccc(Cl)c(Cl)c1`, the cytotoxicity call was “active”.

`Cc1ccc(S(=O)(=O)N(C)C[C@@H]2Oc3c(NC(=O)C4CCOCC4)cccc3C(=O)N([C@H](C)CO)C[C@H]2C)cc1`: the cytotoxicity call was “inactive”. On to `CCCNc1nc(Nc2ccc(C#N)cc2)ncc1C#CCCCNC(=O)[C@H](C)N(C)C(=O)/C=C/CN(C)C`, for which the cytotoxicity call is “active”.
